SNCA expr inhib: inhibitors of alpha-synuclein (SNCA) gene expression; HEK-293 SNCA-luciferase knock-in, luminescence, 24 h; Potency, µM (titrated, usually from 57.2 µM), inactives show at the top dose activity change, negative = inhibition, actives largely listed as inhibitors; 140,000 compounds, 0.17% hits; AID 1671194;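 also: potency is read from the fitted curve at half-maximal effect; plate controls were DMSO cells for no effect and cell-free wells for full effect; nearly all actives have a fitted effect of over 45% in size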
SNCA viab count: cell viability loss counter-screen; Potency, µM (highest dose often 57.1 µM), inactives show at the highest dose activity change, negative = cytotoxicity, actives largely listed as cytotoxic; HEK-293-SNCA-luc viability, GF-AFC fluorescence, 24 h; AID 1671193; 150,000 compounds, 0.12% hits;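 also: potency is read from the fitted curve at half-maximal effect; 0% = DMSO-treated cells and -100% = medium-only wells without cells; nearly all actives have a fitted effect of over 30% in size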
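HEK-293-SNCA-luc cells (1500/well) plated 24 h, then exposed 24 h to a dilution series; GF-AFC added 30 min at 37C, fluorescence 405/540 nm; normalised to medium-only and DMSO wells, Hill fit.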
KDM5B inhibitor: KDM5B demethylase inhibition; Q9UGL1; Potency, µM (highest dose often 57.7 µM), usual class: inhibitors; AID 1347165; 220,000 compounds, 2.6% hits; KDM5B demethylase, FDH-coupled NADH fluorescence (FDH is formaldehyde dehydrogenase); also: potency is read from the fitted curve at half-maximal effect; 0% is about no effect; nearly all actives have a fitted effect of over 70% in size
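KDM5BΔAP (200 nM final) in 50 mM HEPES pH 7.5, 0.01% Tween-20 was preincubated 10 min at RT with compound over a concentration range. Substrate mix (H3K4me3 12.5 µM, α-KG 25 µM, Fe²⁺, ascorbate, NAD⁺, FDH) was added, and NADH fluorescence change over 30 min gave dose-response curves.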
IP6K1 inh: inhibitors of human IP6K1. IP6K1 kinase, ADP-Glo luminescence, 2 h; stronger effect = lower value. activity change, % (series mostly up to about 58 µM). Q92551. 140,000 compounds, 0.81% hits; in the data active = activity change below about -25%; also: % is scaled to controls: 0 for no effect and ±100 for the full control effect
Target sequence (Q92551 whole entry, looked up): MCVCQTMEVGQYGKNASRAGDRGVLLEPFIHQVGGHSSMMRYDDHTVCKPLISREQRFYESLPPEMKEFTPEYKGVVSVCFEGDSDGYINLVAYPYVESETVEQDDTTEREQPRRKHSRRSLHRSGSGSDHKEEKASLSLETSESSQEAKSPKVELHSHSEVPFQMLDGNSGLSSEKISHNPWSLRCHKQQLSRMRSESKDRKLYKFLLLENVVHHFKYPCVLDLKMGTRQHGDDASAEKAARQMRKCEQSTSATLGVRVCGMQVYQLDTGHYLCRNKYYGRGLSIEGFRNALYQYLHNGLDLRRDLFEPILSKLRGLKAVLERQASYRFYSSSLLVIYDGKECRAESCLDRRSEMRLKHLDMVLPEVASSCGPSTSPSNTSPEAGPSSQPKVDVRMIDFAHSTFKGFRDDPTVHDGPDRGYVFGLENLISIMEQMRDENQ
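ADP-Glo luminescence measures ADP made by human IP6K1 during a 2 h RT reaction with ATP/IP6 (mix at 1.3 mM/130 uM); top library doses 57.5 and 19.1 uM final.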
Active calls of the source: *; i = inactive; u = inconclusive; x = no result shown; [ ] = another dose, or the depositor's remark. An excerpt weighted towards active compounds, which were near 2.8% of everything screened. Unless noted, calls follow the shape of the dose curve; as a rule, active = well fitted curve in the direction sought with a large enough effect; inconclusive = small, poorly fitted or top-dose-only effect, or another doubt; inactive = no such curve, though single readings can be large; an effect the other way counts as inactive or inconclusive.

SMILES	SNCA expr inhib	SNCA viab count	KDM5B inhibitor	IP6K1 inh
Cc1ccc2c(C(=O)N3CCCCCC3)cc(NC(=O)C3CC3)cc2n1	3.6%	-7.3%	28.2µM*	-2.0
O=c1ncn(Cc2ccccc2)c2ccc(-c3ccccc3)nc12	46.3%[87.6 µM]	-5.4%[87.6 µM]	35.5µM*	2.7
COc1cc(C(=O)NC2CCN(c3cc(-c4cccs4)[nH]n3)C2)cc(OC)c1OC (stereo not drawn)	4.8%	-11.5%	u	-10.4
Cc1ccc(Nc2ccnc(N3CCC(NC(=O)c4ccc(C(F)(F)F)cc4)CC3)n2)cc1	25.1µM*	u	x	-7.2
Cc1cc2oc(C(=O)N(Cc3ccc(C(C)C)cc3)C3CCS(=O)(=O)C3)cc(=O)c2cc1Cl (stereo not drawn)	x	x	i	x
CS(=O)(=O)Nc1cc(-c2noc([C@@H]3CCCN3Cc3ccccc3)n2)ccn1	-15.9%[87.6 µM]	3.4%[87.6 µM]	u	-10.4
CC(=O)Nc1cc(C(=O)N2CCN(C3CCCCC3)CC2)c2ccc(C)nc2c1	3.5%	5.9%	u	20.3
CN1CCN(CCCNC(=O)Cc2ccc(C(F)(F)F)cc2)CC1	x	x	i	x
CCOc1ccc(NC(=O)c2nn(Cc3ccccc3)c(=O)c3ccccc23)cc1OC	x	x	i	x
CC(C)Sc1ncc(Cl)c(C(=O)Nc2ccc(S(=O)(=O)N(C)c3ccccc3)cc2)n1	-9.0%	-0.2%	u	-11.2
COc1ccc(-n2c(=O)c3c(n2Cc2ccccc2)CN(Cc2ccc(F)cc2)CC3)cc1	-6.7%	u	i	4.1
Cc1cccc(CN2CCNc3cnc(-c4ccccc4)cc3C2)c1	-22.2%[87.6 µM]	-7.9%[87.6 µM]	35.5µM*	-18.7
O=C1NCCCCCCN(Cc2ccccc2)[C@H]2CCC[C@@H]12	-16.0%	5.7%	8.91µM*	9.2
COc1ccccc1-c1cnc(Nc2cccc(N[S+](C)(=O)[O-])c2)c2c1CCO2	u	u	25.1µM*	29.5
COc1cccc([S+](=O)([O-])NC[C@@H]2CC[C@H]3C[C@@H]2C3(C)C)c1	7.08µM*	u	i	2.2
Cc1c(Cl)cccc1NC(=O)CCNC(=O)CCC(=O)c1cccs1	x	x	i	x
O=[S+]([O-])(c1ccc(Cl)cc1)c1nnn2c1nc(NCc1ccncc1)c1ccccc12	35.3%	8.2%	89.1µM*	-2.4
Cc1nccc(N2CCC(Oc3cnc4c(ccn4CCN[S+](C)(=O)[O-])c3)CC2)n1	u	5.8%[87.6 µM]	u	3.6
FC(F)(F)c1cccc(Nc2cnc3ccc(N4CCOCC4)nn23)c1	-21.8%[87.6 µM]	11.9%[87.6 µM]	35.5µM*	-12.8
N#Cc1nc(-c2cccc3ccccc23)oc1NCC(c1cccs1)N1CCOCC1 (stereo not drawn)	x	x	i	x
Cc1ccccc1NC(=O)c1ccc2ccccc2n1	x	x	i	x
COc1ccc(OC)c(NC(=O)C2CC(=O)N(c3n[nH]c4cccc(F)c34)C2)c1 (stereo not drawn)	12.3%	3.0%	31.6µM*	-1.7
Cc1cccc(CNC(=O)c2noc(-c3ccc4c(c3)OCO4)n2)c1	75.5%	5.0%	u	-3.3
O=C(CSc1cccc2cccc(Cl)c12)NCc1ccco1	x	x	i	x
COc1ccc(C(O)c2cc3c(cc2NC(=O)c2ccc(Cl)cc2)OCCO3)cc1 (stereo not drawn)	x	x	i	x
SMILES	SNCA expr inhib	SNCA viab count	KDM5B inhibitor	IP6K1 inh
Cc1cn2nc(C(=O)Nc3ccc(F)c(F)c3)cc2c(N(C)Cc2ccccc2)n1	-13.5%	14.6%	31.6µM*	-11.1
N#Cc1cccc(NC(=O)N[C@H]2CO[C@H]3[C@@H]2OC[C@@H]3Nc2nccc(-c3cccs3)n2)c1	5.0%	-1.9%	i	4.1
O=c1c2nc(-c3ccsc3)ccc2ncn1-c1ccc(F)cc1F	18.1%[87.6 µM]	-10.0%[87.6 µM]	35.5µM*	-4.1
CCN1CCC(N2CCC3(CC2)NCCc2c3[nH]c3ccc(OC)cc23)CC1	12.6%	0.5%[12.5 µM]	u	-0.7
COc1ncccc1-c1cc(C(=O)NCCN2CCOCC2)c2c(c1)ncn2C	7.7%[87.6 µM]	1.0%[87.6 µM]	35.5µM*	10.2
CCC1CN(Cc2nc(-c3ccc(OC)cc3F)oc2C)CCN1C(C)C (stereo not drawn)	12.6%	-0.9%	u	-11.5
COc1cccc(CC(=O)N2CC(CNc3ccccc3)C3(C2)CN(c2ccccc2)C3)c1 (stereo not drawn)	-22.6%	-18.7%	17.8µM*	9.7
Cc1ccc2cc(CN3C[C@@H](CO)[C@H](c4nc(C)no4)C3)c(=O)[nH]c2c1	-4.5%	-8.2%	28.2µM*	-3.7
CN(CCNC(=O)c1cccnc1N1CC2CC(C1)[C@H]1CCCC(=O)N1C2)C1CCCCC1 (stereo partly drawn)	-7.1%	-5.0%	31.6µM*	5.5
Fc1ccccc1-c1cc2c(cn1)CN(Cc1cccnc1)CCN2	u	-1.4%[87.6 µM]	31.6µM*	-16.3
S=C(NCc1ccccc1)NC1CCSc2ccc(Cl)cc21 (stereo not drawn)	x	x	i	x
CSc1ccc(-c2ccc3c(c2)C(=O)N2CCN(C(=O)CC(C)(C)C)C[C@@H]2C(=O)N3)cc1	-21.3%	-20.3%	u	-11.9
CC(C)CN1CCN(C(=O)CCC[C@H]2NC[C@@H]3C[C@H]2CN(Cc2ccccc2)C3)CC1	-19.3%	-22.6%	6.31µM*	-12.9
Cc1cn2c(=O)c(S(=O)(=O)Nc3ccc(Br)cc3)c(C)nc2s1	x	x	i	x
COc1cccc([C@H]2CN(C(=O)c3c(C)nn4c(C)cc(C)nc34)C[C@@H]2N)c1	2.0%	0.2%	28.2µM*	-11.3
Cn1ncc2c(C(=O)NC3CCC3)cc(-c3ccc(F)cc3)nc21	x	x	x	-2.9
Cc1ccc(C)c(S(=O)(=O)c2nnn3c2nc(NCCCOC(C)C)c2ccccc23)c1	-7.5%	0.4%	u	41.6
O=C(COC(=O)c1ccc(F)c([N+](=O)[O-])c1)Nc1ccc2c(c1)OC1(CCCCC1)O2	x	x	i	x
COCc1noc(CCNc2cc(C)nc(-c3ccccc3O)n2)n1	56.0%	-12.1%	22.4µM*	-16.9
CN(Cc1ccc(Br)cc1)S(=O)(=O)c1ccc2c(c1)CCC2	x	x	i	x
O=C(N[C@@H]1CCOC[C@H]1O)c1cnn2cc(CCO)cnc12	-18.8%	4.8%	28.2µM*	-8.1
CNC(=O)NCc1cccc(OC)c1	x	x	i	x
Cn1ncc(N2CCC(NC(=O)c3ccc4c(c3)OCO4)CC2)cc1=O	15.8%	-9.7%	i	37.4
O=C(c1ccc(Cl)cc1)N1CCN(c2ccc3nnc(-c4ccccc4)n3n2)CC1	x	x	x	-0.7
CCO[C@H]1C[C@@H](O)C12CCN(C(=O)c1cc3nc(C)cc(C)n3n1)CC2	-22.9%	-11.8%	28.2µM*	31.0
COCc1nc2nc(-c3ccccc3)c(-c3ccc(OC)nc3)cc2n1C	-16.2%[87.6 µM]	2.7%[87.6 µM]	35.5µM*	18.8
COc1ncc(-c2cc(C(=O)NCc3cnn(C)c3)c3c(c2)N(C)CCO3)cn1	-3.9%[87.6 µM]	-0.8%[87.6 µM]	i	-17.7
CCOCC1(C)COc2ccc(C(=O)Nc3ccc(Cl)cc3)cc2N1 (stereo not drawn)	-9.5%[87.6 µM]	-15.5%[87.6 µM]	28.2µM*	-11.8
